From PubChem
Sampled rows, rich in hits. Any-hit rate of the full collection: about 1.4%.
ARNT-TACC3 inh: disrupts binding between human ARNT and TACC3 | inhibition, % at 9.99 µM | Q9Y6A5 | hit rate 0.66% among 390,000 | AlphaScreen His-ARNT PAS-B/GST-TACC3 binding, luminescence; TACC3 fragment carries E629A point mutation;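 active = mean inhibition of replicates at least 50% and at least half of replicates each reaching 50%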;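 note: 0% = complete ARNT plus TACC3 wells and 100% = ARNT alone without TACC3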
C2C12 statin: suppression of simvastatin myotoxicity | AID 602340 | C2C12 myotubes + simvastatin, ATP luminescence, 48 h; scaled: DMSO 0, geranylgeraniol control 100 | hit rate 0.78% among 330,000 | rescue of ATP level, % at 7.49 µM;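 active = mean ATP rescue above about 67%, or every replicate alone reaching that limit, limit read from the data, passing the limit was not always enough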;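 note: myotubes were challenged with 10 µM simvastatin during compound exposure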
PglD inh: inhibitors of Campylobacter jejuni PglD acetyltransferase; inhibition, % at 12.5 µM; purified PglD enzyme, DTNB colorimetric CoA detection; hit rate 0.098% among 360,000; in the data active = inhibition above about 16%, passing the limit was not always enough
F508del corr: correctors of CFTR F508del function in bronchial epithelial cells | AID 720511 | CFBE cells, YFP halide quenching; stimulated with forskolin plus potentiator P3; % fluorescence drop versus neutral controls | hit rate 0.36% among 350,000 | activity (quench increase), % at 7.58 µM;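 active = mean added fluorescence quench of at least 8% versus neutral control, with both replicates also reaching 8%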;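 note: cells transiently co-express mutant CFTR-F508del with the halide-sensitive YFP; corrector assay measuring rescue of mutant channel to the surface after 24 h compound exposure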
Numbers without * were called inactive; . = not tested or not shown; ! = not active in a repeat.

SMILES	ARNT-TACC3 inh	C2C12 statin	PglD inh	F508del corr
Cc1nc2ccccn2c1C(=O)NNC(=S)Nc1ccc(Cl)cc1	4	.	-1	.
O=C(C1CC1)N1CC2(C1)[C@H](c1ccccc1)[C@@H](CO)N2CC1CCCC1	.	.	.	-1
O=C(CN1CCC(c2nc3ccccc3s2)CC1)NCc1ccccc1	-2	113*	6	.
CCCN1[C@@H]2c3ccc(-c4ccccc4)c(=O)n3C[C@@H]2[C@@H](CO)[C@@H]1C(=O)NCCc1cn(C)cn1	26	13	-3	-2
C[C@@H]1CN([C@@H](C)CO)C(=O)c2cc(NC(=O)NC3CCCCC3)ccc2O[C@@H](C)CCCCO[C@H]1CN(C)C(=O)c1ccccc1	-6	85*	3	0
O=C1C=C(NCCc2cc(Br)c(O)c(Br)c2)C(=O)c2ncccc21	64*	.	.	16*
O=C(CCN1C(=O)/C(=C/c2ccccc2)SC1=S)Nc1ccccn1	2	93*	-10	2
C[C@@H]1CN([C@@H](C)CO)C(=O)Cc2cc(NC(=O)C3CCCCC3)ccc2O[C@H]1CN(C)Cc1ccc(Oc2ccccc2)cc1	.	88*	4	-4
CC(=O)Cc1cc(O)c2ccccc2c1OC(=O)c1ccc(Br)cc1	-4	88*	.	-2
O=C(C[C@@H]1C[C@@H]2c3cc(NC(=O)Nc4ccccc4)ccc3O[C@@H]2[C@H](CO)O1)NCCN1CCCCC1	-5	-6	-1	-2
CCOc1ccc(-c2cc(C(=O)N3CCN(c4ccccn4)CC3)c3ccccc3n2)cc1	-3	-68	0	12*
COC(=O)[C@@]12CCCCN1[C@H](c1ccc(-c3cccc(Cl)c3)c(OC)c1)[C@@H]1C(=O)N(C)C(=O)[C@@H]12	-7	137*	-3	0
CCOc1ccc(NC(=O)CN(c2ccc([N+](=O)[O-])cc2)S(=O)(=O)c2ccccc2)cc1	1	.	.	15*
CC=Cc1ccc2n(c1=O)C[C@H]1[C@H](CO)[C@@H](C(=O)NCc3ccncn3)N(C(=O)C3CCCC3)[C@@H]21 (mixture of isomers)	.	.	.	-3
CCOC(=O)C1CCCN(Cc2nc(N)nc(Nc3ccccc3)n2)C1 (configuration not stated)	48*	11	1	.
O=C1/C(=C\c2ccc(O)cc2)SC(=S)N1Cc1ccccc1	7	9	-6	26*
Cc1ccc(-c2noc(CCC(=O)NCC3CCN(Cc4cccc(C)c4)CC3)n2)cc1	0	87*	-3	.
COc1ccc(Nc2c3c(nc4ccccc24)CCC3)c(OC)c1	9	-30	1	4
O=C(O)CSC1CC(=O)N(c2cccc(Cl)c2)C1=O (configuration not stated)	-7	7	-2	.
CCOC(=O)C(C)C1(O)c2ccccc2-c2ncccc21 (configuration not stated)	-1	106*	-4	.
N#CC1CN(Cc2ccccc2)CN(Cc2ccccc2)C1	-10	.	.	-5
CC1CCN(S(=O)(=O)c2ccc3ccccc3c2)CC1	3	153*	-2	.
COc1ccc(-c2nnc(NC(=O)c3ccc(S(=O)(=O)N(C)CC4CCCO4)cc3)o2)c(OC)c1 (configuration not stated)	45*	-12	-1	-1
CCN(CC)C(=O)c1[nH]cnc1C(=O)NCC(=O)OC(C)(C)C	19	93*	-1	-1
C[C@@H]1CN([C@@H](C)CO)C(=O)c2cc(C3=CCCCC3)cnc2O[C@@H]1CN(C)Cc1ccncc1	-4	13	1	-4
SMILES	ARNT-TACC3 inh	C2C12 statin	PglD inh	F508del corr
C/C(=N\NC(=O)c1nnn(-c2nonc2N)c1CN(C)c1ccccc1)c1ccccn1	48*	27	2	.
O=C(O)c1cc2ccccc2cn1	77*	7	3	-9
COc1cccc(CNCc2ccc(OC)c3ccccc23)c1OC	9	-16	3	-1
O=C(C[C@@H]1CC[C@@H]2[C@H](COC[C@H](O)CN2Cc2ccccc2F)O1)NC1CCC1	20	5	0	-1
CC(C)Oc1ccc(S(=O)(=O)N2CCOCC2)cc1NC(=O)CCCSc1ccccc1	-25	16	8	8.4*
CCOC(=O)C(=O)/C(=C\N(C)C)c1onc(-c2c(Cl)cccc2Cl)c1C(=O)OC	0	85*	4	.
CO[C@@H]1CN(C)C(=O)c2ccc(NS(C)(=O)=O)cc2OC[C@@H](C)N(S(C)(=O)=O)C[C@H]1C	-4	-2	0	2
C[C@@H]1CCCCO[C@@H](CN(C)C(=O)C2CCCCC2)[C@@H](C)CN([C@@H](C)CO)C(=O)c2cc(NC(=O)c3ccccc3)ccc2O1	9	.	-1	0
N#Cc1ccc(OCC(=O)NCCCn2ccnc2)cc1	69*	5	1	1
Cc1c(N=NC2=C(O)CC(C)(C)CC2=O)c(=O)n(-c2ccccc2)n1C	61*	.	.	3
CCC(C(=O)OCC(=O)C1(O)CCC2C3CCC4=CC(=O)CCC4(C)C3C(O)CC21C)C(C)C (configuration not stated)	-1	4	-5	8.2*
CN(c1ccccc1C(=O)Nc1ccc2c(c1)OCCO2)S(C)(=O)=O	2	0	0	.
COc1ccc(NC(=O)c2cc(S(=O)(=O)N3CCOCC3)ccc2C)cc1S(=O)(=O)N1CCOCC1	-4	-1	3	10*
COCc1c(C(=O)OC)nnn1-c1ccccc1	2	130*	-6	.
COc1ccc(S(=O)(=O)Nc2ccc3c(c2)C(=O)N([C@H](C)CO)C[C@H](C)[C@H](CN(C)Cc2ccccc2)OCCCC[C@@H](C)O3)cc1	-20	.	-1	0
CCC(C)(CCNC(=O)Cc1ccccc1)c1ccccc1OC (configuration not stated)	-7	121*	-2	-3
COc1cnc(N(C)C)nc1Sc1ccc(Cl)cc1	-6	104*	0	.
C[C@@H]1CN([C@H](C)CO)C(=O)CCCn2nncc2CO[C@@H]1CN(C)C(=O)Nc1ccc(F)cc1	0	10	-1	1
Cc1[nH]c(=O)[nH]c(=O)c1/C=N/NC(=O)[C@H](CC(C)C)NC(=O)OC(C)(C)C	24	12	1	.
COc1ccc(S(=O)(=O)Nc2ccc3c(c2)C(=O)N([C@@H](C)CO)C[C@@H](C)[C@H](CN(C)C(=O)Nc2ccc4c(c2)OCO4)OCCCC[C@H](C)O3)cc1	0	.	2	-1
O=C(c1ccccn1)N1CC2(C1)[C@H](c1ccccc1)[C@@H](CO)N2C(=O)C1CC1	.	.	.	-3
COC(=O)C1=C(C)NC(C)=C(C(=O)OC)C1C1CC=CCC1 (configuration not stated)	-5	123*	-1	.
COc1ccc(S(=O)(=O)Nc2ccc3c(c2)C(=O)N([C@@H](C)CO)C[C@@H](C)[C@H](CN(C)C(=O)Nc2c(C)noc2C)OCCCC[C@H](C)O3)cc1	4	89*	1	-1
Cc1cc2c(cc(C(=O)OC(C)C(=O)NCc3ccccc3)n2C)o1 (configuration not stated)	4	-35	1	7
CCS(=O)(=O)N1CCC2(CC1)CN[C@@H](CO)c1c2c2ccc(OC)cc2n1C	.	.	.	0
COc1ccc(-n2nnnc2SCC(=O)N2CCCc3ccccc32)cc1OC	7	128*	3	.
Cc1ccccc1-c1ccc(/C=C2/SC(N3CCOCC3)=NC2=O)o1	1	.	-7	-2
O=S(=O)(O)c1cc(O)c2ccc(Nc3ccccc3)cc2c1	12	1	0	2
CS(=O)(=O)Nc1ccccc1C(=O)Nc1ccccc1C(=O)N1CCCC1	-2	5	1	1
